We go through 40 molecules from PubChem BioAssay (NCI).

SMILES strings stand for the structures. The panel holds about 83,000 compounds, 20% with a hit somewhere; the sample as a whole holds those more often.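 Interpretation: 100, growth as untreated; towards 0, rising growth inhibition; 0, no net growth; 0 to -100, cell death. Compounds scoring below 10 were considered active.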 Values without a mark were called inactive. Activity calls are given as the source filed them.

In the test the test system is KM12 colon. As to the kind of experiment: NCI-60 one-dose screen, 48 h (100 = growth as untreated, 0 = no growth, -100 = all killed). The conditions noted are these: 10 µM unless noted. The procedure:
Growth inhibition of the KM12 human tumor cell line is measured as a screen for anti-cancer activity. Cells are grown in 96 well plates and exposed to the test compound for 48 hours. Compounds are tested at a single concentration, which is 10^-5 M for most compounds. The reported endpoint is percent growth (GI% or GIPRCNT), where numbers from 0 - 100% represent growth inhibition, and numbers from -100% - 0 represent cell death. For example, a value of 40 represents 60% growth inhibition. A value of 0 means no net growth occurred over the course of the experiment. A value of -40 indicates 40% of cells at the beginning of the experiment died by the end of the experiment. A value of -100 means all cells are dead at the end of the experiment.
NCI-60 Human Tumor Cell Lines Screen was performed using the standard one-dose NCI protocol, which is described in more detail at https://dtp.cancer.gov/discovery_development/nci-60/default.htm.
Compounds with GIPRCNT values below 10 were considered active. Activity score was based on GIPRCNT using the following formula: […]
Score is 0 for GIPRCNT values of 100 or above, 50 for GIPRCNT values of 0, and 100 for GIPRCNT values of -100.
In the case of `Cc1ccc(/C=C(/C#N)n2nnc3cccc(F)c32)cc1`, the growth is -17.6% (active).
In the case of `Cc1c(C)c([N+](=O)[O-])c(C)c([N+](=O)[O-])c1C`, the growth was 108%.
`COc1ccc2[nH]c(=O)c(CN3CCN(c4nccc(-c5ccc(Cl)cc5)n4)CC3)cc2c1`: the growth is 90.6%.
On to `O=C(NCCNc1nccc(-c2c(-c3cccc(F)c3)nc3sccn23)n1)c1ccc(Cl)cc1`, for which the growth was 62.8%.
With `CC(=O)[C@@H]1CC[C@]2(C(N)=O)CC[C@]3(C)[C@H](CC[C@@H]4[C@@]5(C)CCCNC(C)(C)[C@@H]5CC[C@]43C)[C@@H]12`, the growth is 90.5%.
Take `COc1cc2c(=O)n(CCN(C)C)c3c4cc5c(cc4ccc3c2cc1OC)OCO5`: the growth was -25.2% (active).
Consider `COc1ccc(C(=O)CC#N)cc1`, for which the growth is 108%.
In the case of `CCN(CC)CCCC(C)Nc1cc(O)cc2cccnc12` (stereo not given) it was 105%; in that of `COc1ccc(/C=C/c2nc(Nc3ccc(S(=O)(=O)Nc4nc(C)cc(C)n4)cc3)c3ccccc3n2)cc1`, 47.5%; in that of `CNC(=O)c1cccc(Cn2nc(C)c(NC(=O)c3ccc(COc4ccc(C(F)(F)F)cc4C)cc3)c2C)c1`, 61.7%.
As for `O=c1c2c(c(=O)n1O)c1c3ccc[nH]c3nc1c1nc3[nH]cccc3c12`, the growth was 97.1%.
Consider `NC(=NCCCOc1ccc(F)cc1)Nc1ccc(Cl)cc1`, for which the growth is 76.7%.
For `C#Cc1cccc(NC(=O)Nc2cccc(NC(=O)CCl)c2)c1`, the growth is 32.9% [8.25 µM].
With `CNC(=O)c1cncc(Cn2nc(C)c(NC(=O)c3ccc(COc4ccc(C(F)(F)F)cc4C)cc3)c2C)c1`, the growth is 74.8%.
Consider `c1ccc2cc(Cn3c(-c4cccc5ccccc45)[n+](Cc4ccc5ccccc5c4)c4c5ccccc5c5ccccc5c43)ccc2c1`, for which the growth is -82.2% (active).
Regarding `Cn1cc(-c2nc(-c3c[nH]c4c(Cl)nccc34)cs2)c2cc(Br)ccc21`, the growth was 86.2%.
In the case of `Nc1nc(Nc2ccccc2SSc2ccccc2Nc2nc(N)nc(-c3cccs3)n2)nc(-c2ccsc2)n1` it was 67.6%.
Turning to `COc1ccc(C(=O)c2cc(C)c(OC)c(C)c2)c(OC)c1N(C(=O)CCl)C(=O)CCl`, the growth is 6.61% (active).
As for `NS(=O)(=O)c1ccc(CCN2C(=O)C3C(C2=O)C2(Cl)C(Cl)=C(Cl)C3(Cl)C2(Cl)Cl)cc1` (stereo not given), the growth was 105%.
As to `CCCC/C=N/NC(=S)NCc1ccccc1`, the growth was 104%.
For the molecule `O=C1c2ccccc2CCC12OC2c1cn(-c2ccccc2)nc1-c1ccc(Cl)cc1` (stereo not given), the growth was 97.9%.
Turning to `COc1cc(/C=C/c2cc(O)c(C(C)=O)c(O)c2)cc2c1O[C@]1(C)CC[C@@H](O)C(C)(C)[C@H]1C2`, the growth is 53.9%.
As to `O=C(CCN1CCCC1)Nc1ccc2c(NCc3ccccc3)c3ccccc3nc2c1`, the growth was -2.03% (active).
In the case of `CCOC(=O)/C(C#N)=C1/NNC(=Nc2cccnc2)S1` it was 102%.
In the case of `COc1cc2c(=O)n(CCCN(C)C)c3c4cc5c(cc4ccc3c2cc1OC)OCO5` it was 47.8%; in that of `CCCCC[n+]1ccc(SCC(=O)N(C)c2ccc(Oc3ccccc3)cc2)c2ccccc21`, 102%.
As to `COc1ccc(-c2cnc3c(-c4cccc5ncccc45)cnn3c2)cc1`, the growth was 69.3%.
`O=C(Cn1c[n+](CC(=O)c2ccc([N+](=O)[O-])cc2)c2ccccc21)Nc1cccc2cccnc12`: the growth is 78.4%.
As for `COc1cccc(-c2nc3occn3c2-c2ccnc(NCCNS(=O)(=O)c3ccc(C(F)(F)F)cc3)n2)c1`, the growth was 98.9%.
Consider `CC(C)(C)c1cc(/C=N/NC(=O)c2ccccc2NC(=O)c2cccs2)c(O)c(C(C)(C)C)c1`, for which the growth was 25.6%.
With `CCN(CC)CC[n+]1cc2cc(OC)c(OC)cc2c2ccc3cc4c(cc3c21)OCO4`, the growth was -82.2% (active).
In the case of `Cc1cnc(C(=O)Nc2nc3ccc(S(=O)(=O)Nc4ccc(C5(C(F)(F)F)CC5)cc4)cc3[nH]2)cn1` it was 16%; in that of `N/C(=N\C(N)=N\c1nc2ccccc2s1)c1cccc(Cl)c1`, 40.8%.
`COc1cc(/C=N/NC(=O)c2cnn3c2NC(c2ccccc2)C3)ccc1OCc1ccccc1` (stereo not given): the growth was 2.22% (active).
In the case of `COc1cc(/C=N/NC(=O)c2cnn3c2NC(c2ccccc2)C3)ccc1Oc1ccccc1` (stereo not given) it was 16.6%; in that of `O=c1ccc(-c2nc(N3CCOCC3)c3ccccc3n2)c[nH]1`, 107%.
As for `NC(=NCc1ccccc1)C(N=Nc1ccccc1)C(=O)NCc1ccccc1` (stereo not given), the growth was 34.6%.
In the case of `Cn1cc(CC2CC(=O)N(c3ccccc3)C2=O)sc1=NC(=O)c1ccccc1` (stereo not given) it was 98.6%.
In the case of `COc1ccc(C(=O)/C=C/c2cc3ccccc3n3nnnc23)cc1` it was 109%; in that of `Cc1cc(C)c(S(=O)(=O)Oc2ccccc2[N+](=O)[O-])c(C)c1`, 23%.
